Measurements: ChEMBL document CHEMBL1961873, “Compounds: GSK PKIS; Assays: Nanosyn kinase panel” (2012)

How the values were obtained:
[1] = molecular target: Mast/stem cell growth factor receptor Kit (Homo sapiens) (UniProt P10721); details: at 1 µM
[2] = system: Mast/stem cell growth factor receptor Kit (Homo sapiens), P10721 [D816V]; details: at 0.1 µM
[3] = system: Mast/stem cell growth factor receptor Kit (Homo sapiens), P10721 [D816V]; details: at 1 µM
[4] = system: Mast/stem cell growth factor receptor Kit (Homo sapiens), P10721 [T670I]; details: at 0.1 µM
Mast/stem cell growth factor receptor Kit (Homo sapiens), P10721 [T670I], sequence (P10721 whole entry T670I): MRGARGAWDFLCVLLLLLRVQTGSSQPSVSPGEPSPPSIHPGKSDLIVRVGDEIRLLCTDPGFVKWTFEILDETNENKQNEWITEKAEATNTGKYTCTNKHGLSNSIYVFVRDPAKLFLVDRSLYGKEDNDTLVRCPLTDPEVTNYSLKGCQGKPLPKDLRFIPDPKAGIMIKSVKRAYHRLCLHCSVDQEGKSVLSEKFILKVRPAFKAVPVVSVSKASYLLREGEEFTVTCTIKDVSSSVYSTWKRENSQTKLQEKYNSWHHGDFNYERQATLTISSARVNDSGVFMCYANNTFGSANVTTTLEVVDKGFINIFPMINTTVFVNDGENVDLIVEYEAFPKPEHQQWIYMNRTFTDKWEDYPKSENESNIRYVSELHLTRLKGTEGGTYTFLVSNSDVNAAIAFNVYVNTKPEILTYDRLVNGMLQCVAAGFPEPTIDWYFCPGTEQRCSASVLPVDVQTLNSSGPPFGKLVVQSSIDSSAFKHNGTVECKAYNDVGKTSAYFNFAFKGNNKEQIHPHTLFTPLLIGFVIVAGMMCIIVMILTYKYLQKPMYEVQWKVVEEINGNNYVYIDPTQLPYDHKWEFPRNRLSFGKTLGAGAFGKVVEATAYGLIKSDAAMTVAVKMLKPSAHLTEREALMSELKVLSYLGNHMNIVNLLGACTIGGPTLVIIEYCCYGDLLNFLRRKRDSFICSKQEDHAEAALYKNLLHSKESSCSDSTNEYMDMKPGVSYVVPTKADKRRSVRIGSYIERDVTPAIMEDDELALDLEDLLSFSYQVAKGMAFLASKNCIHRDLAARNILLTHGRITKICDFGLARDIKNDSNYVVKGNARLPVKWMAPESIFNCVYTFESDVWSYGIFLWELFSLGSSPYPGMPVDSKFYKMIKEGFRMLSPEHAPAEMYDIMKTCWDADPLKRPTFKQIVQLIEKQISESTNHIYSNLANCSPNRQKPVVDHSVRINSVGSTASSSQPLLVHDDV

[5] = system: Mast/stem cell growth factor receptor Kit (Homo sapiens), P10721 [T670I]; details: at 1 µM
[6] = system: Mast/stem cell growth factor receptor Kit (Homo sapiens), P10721 [V560G]; details: at 0.1 µM
Mast/stem cell growth factor receptor Kit (Homo sapiens), P10721 [V560G], sequence (P10721 whole entry V560G): as the sequence (P10721 whole entry T670I) above, with V560G, I670T counted along it

[7] = system: Mast/stem cell growth factor receptor Kit (Homo sapiens), P10721 [V560G]; details: at 1 µM
[8] = molecular target: Tyrosine-protein kinase Lck (Homo sapiens) (UniProt P06239); details: at 0.1 µM
Tyrosine-protein kinase Lck (Homo sapiens), sequence (P06239 2-509 limits assumed): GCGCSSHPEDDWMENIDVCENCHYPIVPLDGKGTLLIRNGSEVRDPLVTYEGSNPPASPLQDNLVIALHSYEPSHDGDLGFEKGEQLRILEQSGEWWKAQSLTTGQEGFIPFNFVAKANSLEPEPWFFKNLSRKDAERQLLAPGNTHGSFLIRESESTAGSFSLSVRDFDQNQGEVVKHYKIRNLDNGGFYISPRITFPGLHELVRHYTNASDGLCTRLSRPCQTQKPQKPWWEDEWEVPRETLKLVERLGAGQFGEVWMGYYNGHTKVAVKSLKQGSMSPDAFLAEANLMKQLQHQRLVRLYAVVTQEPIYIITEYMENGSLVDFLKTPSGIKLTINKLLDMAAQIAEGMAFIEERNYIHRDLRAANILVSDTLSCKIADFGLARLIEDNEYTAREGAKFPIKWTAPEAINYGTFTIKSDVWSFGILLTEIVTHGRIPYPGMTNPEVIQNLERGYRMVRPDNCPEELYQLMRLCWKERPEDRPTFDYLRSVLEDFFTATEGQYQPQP

[9] = molecular target: Tyrosine-protein kinase Lck (Homo sapiens) (UniProt P06239); details: at 1 µM
[10] = molecular target: Leukocyte tyrosine kinase receptor (Homo sapiens) (UniProt P29376); details: at 0.1 µM
Leukocyte tyrosine kinase receptor (Homo sapiens), sequence (P29376 whole entry): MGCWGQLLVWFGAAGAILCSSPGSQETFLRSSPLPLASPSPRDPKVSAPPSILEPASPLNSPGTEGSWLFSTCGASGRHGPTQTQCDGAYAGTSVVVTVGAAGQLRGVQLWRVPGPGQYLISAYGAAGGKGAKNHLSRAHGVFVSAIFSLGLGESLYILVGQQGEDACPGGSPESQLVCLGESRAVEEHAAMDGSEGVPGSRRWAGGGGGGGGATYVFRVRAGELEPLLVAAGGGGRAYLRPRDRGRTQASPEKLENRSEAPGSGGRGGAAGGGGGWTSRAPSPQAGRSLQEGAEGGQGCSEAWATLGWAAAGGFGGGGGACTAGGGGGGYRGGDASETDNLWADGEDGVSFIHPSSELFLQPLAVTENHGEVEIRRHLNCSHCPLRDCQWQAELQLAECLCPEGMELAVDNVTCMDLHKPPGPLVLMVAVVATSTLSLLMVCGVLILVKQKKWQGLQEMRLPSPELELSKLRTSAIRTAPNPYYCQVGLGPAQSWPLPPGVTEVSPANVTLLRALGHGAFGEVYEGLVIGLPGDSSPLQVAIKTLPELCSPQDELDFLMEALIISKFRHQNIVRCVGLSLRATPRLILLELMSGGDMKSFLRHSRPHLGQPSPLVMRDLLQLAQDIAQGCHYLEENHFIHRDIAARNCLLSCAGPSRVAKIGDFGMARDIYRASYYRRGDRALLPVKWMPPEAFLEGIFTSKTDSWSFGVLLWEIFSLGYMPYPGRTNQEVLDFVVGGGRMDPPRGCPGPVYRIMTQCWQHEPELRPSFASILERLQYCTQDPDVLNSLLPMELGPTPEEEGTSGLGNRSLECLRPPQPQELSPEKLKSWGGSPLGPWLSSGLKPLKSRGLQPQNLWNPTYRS

[11] = molecular target: Leukocyte tyrosine kinase receptor (Homo sapiens) (UniProt P29376); details: at 1 µM
[12] = molecular target: Tyrosine-protein kinase Lyn (Homo sapiens) (UniProt P07948); details: at 0.1 µM
Tyrosine-protein kinase Lyn (Homo sapiens), sequence (P07948 2-512 limits assumed): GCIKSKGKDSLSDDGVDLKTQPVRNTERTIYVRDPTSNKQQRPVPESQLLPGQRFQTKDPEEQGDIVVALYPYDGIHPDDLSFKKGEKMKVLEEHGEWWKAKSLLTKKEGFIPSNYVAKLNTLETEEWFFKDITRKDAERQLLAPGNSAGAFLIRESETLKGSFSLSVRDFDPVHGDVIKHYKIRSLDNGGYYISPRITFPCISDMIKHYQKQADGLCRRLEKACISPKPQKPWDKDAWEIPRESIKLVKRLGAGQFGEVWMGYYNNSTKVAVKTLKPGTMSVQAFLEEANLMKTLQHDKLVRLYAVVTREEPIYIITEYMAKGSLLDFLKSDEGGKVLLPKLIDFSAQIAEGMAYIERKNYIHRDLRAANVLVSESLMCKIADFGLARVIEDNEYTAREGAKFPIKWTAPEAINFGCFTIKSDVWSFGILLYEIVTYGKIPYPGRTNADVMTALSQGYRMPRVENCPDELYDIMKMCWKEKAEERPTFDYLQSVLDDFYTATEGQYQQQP

[13] = molecular target: Tyrosine-protein kinase Lyn (Homo sapiens) (UniProt P07948); details: at 1 µM
[14] = molecular target: Tyrosine-protein kinase Lyn (Homo sapiens) (UniProt P07948); details: at 0.1 µM; remark: listed apart in the source
[15] = molecular target: Tyrosine-protein kinase Lyn (Homo sapiens) (UniProt P07948); details: at 1 µM; remark: listed apart in the source
[16] = molecular target: T1, Tyrosine-protein kinase Mer (Homo sapiens) (UniProt Q12866); details: at 0.1 µM
T1 sequence (whole entry): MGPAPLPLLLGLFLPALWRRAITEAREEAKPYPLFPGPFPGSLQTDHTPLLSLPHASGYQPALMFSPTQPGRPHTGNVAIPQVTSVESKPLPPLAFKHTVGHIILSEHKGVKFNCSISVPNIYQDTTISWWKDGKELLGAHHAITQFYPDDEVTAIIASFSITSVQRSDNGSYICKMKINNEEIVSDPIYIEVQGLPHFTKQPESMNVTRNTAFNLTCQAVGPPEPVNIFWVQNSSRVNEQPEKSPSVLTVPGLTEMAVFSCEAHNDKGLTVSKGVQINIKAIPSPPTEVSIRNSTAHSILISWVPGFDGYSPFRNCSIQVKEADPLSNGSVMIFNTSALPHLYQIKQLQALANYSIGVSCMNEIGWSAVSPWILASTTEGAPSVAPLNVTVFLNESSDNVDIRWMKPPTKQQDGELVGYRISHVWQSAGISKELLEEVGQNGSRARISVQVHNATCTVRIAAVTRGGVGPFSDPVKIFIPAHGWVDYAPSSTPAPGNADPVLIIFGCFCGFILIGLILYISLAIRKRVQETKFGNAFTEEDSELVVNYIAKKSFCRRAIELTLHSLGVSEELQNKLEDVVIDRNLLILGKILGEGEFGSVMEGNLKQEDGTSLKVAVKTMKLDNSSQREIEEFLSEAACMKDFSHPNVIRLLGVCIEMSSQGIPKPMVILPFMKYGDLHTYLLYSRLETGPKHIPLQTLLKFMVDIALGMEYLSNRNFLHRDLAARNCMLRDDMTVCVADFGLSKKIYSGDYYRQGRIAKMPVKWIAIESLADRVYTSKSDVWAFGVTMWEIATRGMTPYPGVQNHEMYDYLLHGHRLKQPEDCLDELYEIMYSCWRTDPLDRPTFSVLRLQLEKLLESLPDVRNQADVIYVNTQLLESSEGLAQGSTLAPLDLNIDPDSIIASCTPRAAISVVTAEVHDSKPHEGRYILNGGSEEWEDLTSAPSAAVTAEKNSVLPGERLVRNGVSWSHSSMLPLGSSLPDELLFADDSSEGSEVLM

[17] = molecular target: T1, Tyrosine-protein kinase Mer (Homo sapiens); details: at 1 µM
[18] = molecular target: Hepatocyte growth factor receptor (Homo sapiens) (UniProt P08581); details: at 0.1 µM
Hepatocyte growth factor receptor (Homo sapiens), sequence (P08581 whole entry): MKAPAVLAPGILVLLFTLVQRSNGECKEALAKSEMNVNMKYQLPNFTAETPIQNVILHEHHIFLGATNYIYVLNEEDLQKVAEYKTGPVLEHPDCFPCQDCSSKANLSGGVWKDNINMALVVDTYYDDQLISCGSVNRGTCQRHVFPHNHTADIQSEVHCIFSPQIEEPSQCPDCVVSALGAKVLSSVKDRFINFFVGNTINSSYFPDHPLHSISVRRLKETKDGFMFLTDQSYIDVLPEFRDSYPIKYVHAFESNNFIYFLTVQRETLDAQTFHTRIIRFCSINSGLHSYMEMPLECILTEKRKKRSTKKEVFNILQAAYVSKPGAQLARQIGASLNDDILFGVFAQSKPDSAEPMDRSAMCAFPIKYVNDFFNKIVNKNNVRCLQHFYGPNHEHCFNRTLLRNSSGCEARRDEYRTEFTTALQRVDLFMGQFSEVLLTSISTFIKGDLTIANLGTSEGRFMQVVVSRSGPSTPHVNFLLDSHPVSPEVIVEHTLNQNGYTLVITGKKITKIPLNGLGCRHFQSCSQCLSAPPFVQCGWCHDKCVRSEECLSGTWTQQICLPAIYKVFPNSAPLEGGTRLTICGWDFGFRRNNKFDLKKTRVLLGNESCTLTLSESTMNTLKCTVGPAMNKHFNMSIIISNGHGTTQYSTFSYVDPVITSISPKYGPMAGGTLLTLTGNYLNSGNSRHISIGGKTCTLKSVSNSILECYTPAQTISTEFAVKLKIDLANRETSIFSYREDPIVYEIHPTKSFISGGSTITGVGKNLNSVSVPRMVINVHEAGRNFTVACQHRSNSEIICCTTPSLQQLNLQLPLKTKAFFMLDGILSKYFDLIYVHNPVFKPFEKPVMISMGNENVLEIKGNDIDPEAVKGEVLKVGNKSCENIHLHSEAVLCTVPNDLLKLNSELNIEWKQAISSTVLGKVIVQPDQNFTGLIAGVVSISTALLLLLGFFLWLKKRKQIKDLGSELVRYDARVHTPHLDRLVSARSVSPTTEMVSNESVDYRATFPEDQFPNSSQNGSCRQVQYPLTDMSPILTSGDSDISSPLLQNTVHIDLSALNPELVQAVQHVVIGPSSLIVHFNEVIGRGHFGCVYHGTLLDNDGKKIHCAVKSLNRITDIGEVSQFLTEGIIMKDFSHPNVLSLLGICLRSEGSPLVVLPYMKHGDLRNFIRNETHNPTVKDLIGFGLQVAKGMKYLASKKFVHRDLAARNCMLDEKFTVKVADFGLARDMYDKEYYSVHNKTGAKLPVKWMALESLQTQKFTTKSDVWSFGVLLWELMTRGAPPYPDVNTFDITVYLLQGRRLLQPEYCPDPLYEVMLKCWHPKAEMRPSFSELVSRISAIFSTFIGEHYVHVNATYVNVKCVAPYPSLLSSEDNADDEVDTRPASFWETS

[19] = molecular target: Hepatocyte growth factor receptor (Homo sapiens) (UniProt P08581); details: at 1 µM
[20] = molecular target: T2, Muscle, skeletal receptor tyrosine-protein kinase (Homo sapiens) (UniProt O15146); details: at 0.1 µM;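 further: values are mean inhibition of MuSK from the GSK PKIS kinase screening panel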
T2 sequence (whole entry): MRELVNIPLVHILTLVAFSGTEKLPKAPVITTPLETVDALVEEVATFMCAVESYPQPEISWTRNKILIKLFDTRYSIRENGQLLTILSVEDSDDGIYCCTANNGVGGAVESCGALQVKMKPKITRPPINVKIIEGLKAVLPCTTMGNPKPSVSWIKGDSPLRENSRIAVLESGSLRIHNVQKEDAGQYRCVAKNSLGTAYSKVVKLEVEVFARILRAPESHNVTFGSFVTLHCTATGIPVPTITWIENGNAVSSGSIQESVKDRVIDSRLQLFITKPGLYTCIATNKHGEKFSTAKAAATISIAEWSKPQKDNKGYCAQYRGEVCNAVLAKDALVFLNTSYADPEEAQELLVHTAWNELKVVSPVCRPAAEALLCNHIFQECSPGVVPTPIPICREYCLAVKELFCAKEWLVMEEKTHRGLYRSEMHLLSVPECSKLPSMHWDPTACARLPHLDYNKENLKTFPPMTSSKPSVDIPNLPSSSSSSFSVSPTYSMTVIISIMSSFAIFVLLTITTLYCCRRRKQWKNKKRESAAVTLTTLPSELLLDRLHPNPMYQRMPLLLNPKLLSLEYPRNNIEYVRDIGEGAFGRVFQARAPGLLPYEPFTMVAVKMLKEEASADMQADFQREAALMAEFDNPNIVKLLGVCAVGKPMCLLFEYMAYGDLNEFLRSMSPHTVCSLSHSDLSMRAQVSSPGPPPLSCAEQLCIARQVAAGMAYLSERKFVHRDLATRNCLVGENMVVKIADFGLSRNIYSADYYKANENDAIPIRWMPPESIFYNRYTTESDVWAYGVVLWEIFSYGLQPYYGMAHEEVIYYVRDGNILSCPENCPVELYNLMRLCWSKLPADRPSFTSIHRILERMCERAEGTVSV

Mast/stem cell growth factor receptor Kit (Homo sapiens), sequence (P10721 whole entry): as the sequence (P10721 whole entry T670I) above, with I670T counted along it
Mast/stem cell growth factor receptor Kit (Homo sapiens), P10721 [D816V], sequence (P10721 whole entry D816V): as the sequence (P10721 whole entry T670I) above, with I670T, D816V counted along it

Row | SMILES | inhibition [1] [%] | inhibition [2] [%] | inhibition [3] [%] | inhibition [4] [%] | inhibition [5] [%] | inhibition [6] [%] | inhibition [7] [%] | inhibition [8] [%] | inhibition [9] [%] | inhibition [10] [%] | inhibition [11] [%] | inhibition [12] [%] | inhibition [13] [%] | inhibition [14] [%] | inhibition [15] [%] | inhibition [16] [%] | inhibition [17] [%] | inhibition [18] [%] | inhibition [19] [%] | inhibition [20] [%]
1 | NS(=O)(=O)c1ccc(N/N=C2\C(=O)Nc3ccc(C(=O)NCCCn4ccnc4)cc32)cc1 | 9.5 | 6.28 | 9.36 | 3.5 | 5.57 | -1.18 | 1.2 | 1.53 | 7.02 | 5.17 | 7.11 | 6.54 | 16.1 | 4.32 | 12.4 | 1.34 | 6.35 | 2.76 | 12 | 4.66
2 | Fc1ccc(-c2ncn(CCCN3CCOCC3)c2-c2ccncc2)cc1 | -0.81 | 0.65 | -1.66 | -0.29 | -2.16 | 2.57 | 0.03 | 0.17 | 3.45 | 0.08 | -2.09 | -0.59 | -0.14 | -1 | -0.37 | 0.24 | -0.01 | 3.89 | -1.62 | -0.13
3 | CCS(=O)(=O)c1ccc(OC)c(Nc2ncc(-c3ccccc3Cl)o2)c1 | 85.2 | 0.9 | 0.58 | 0.14 | 24.3 | 3.4 | 8.88 | 4.24 | 10.2 | 1.67 | 0.98 | 3.85 | 18.6 | 3.61 | 14.8 | -0.83 | 9.17 | 0.15 | 3.68 | 4.75
4 | COC(=O)Nc1nc2ccc(Sc3ccc(NC(=O)Nc4cc(C(F)(F)F)ccc4F)cc3)cc2[nH]1 | 43.9 | -2.14 | 5.31 | -0.05 | 30 | 2.79 | 27.3 | 5.45 | 34.7 | -0.1 | -2.11 | 5.69 | 56.1 | 4.04 | 49.8 | -0.94 | 2.34 | 1.57 | 36.2 | 32.2
5 | CN1CCN(CCCNc2nc3ccc(Oc4ccc(NC(=O)Nc5cc(C(F)(F)F)ccc5F)cc4)cc3[nH]2)CC1 | 91.9 | -2.19 | 0.02 | 11.5 | 70.1 | 31.6 | 76.6 | -1.91 | 7.95 | -0.24 | -0.03 | 1.76 | 13.2 | 0.61 | 9.37 | 2.04 | 6.67 | 5.66 | 8.95 | 15
6 | COc1cc2ncn(-c3cc(OCc4ccccc4C(F)(F)F)c(C(C)=O)s3)c2cc1OC | 4.53 | 2.21 | 1.58 | 2.81 | 6.12 | -1.46 | 1.6 | 4.22 | 9.66 | 2.03 | 3.33 | 3.36 | 6.9 | 4.22 | 6.9 | -0.14 | 4.1 | 1.74 | 13.5 | 2.48
7 | COc1cccc(/C=N/Nc2ncnc3c2cnn3-c2cccc(OC)c2)c1 | 6.76 | 2.28 | 4.96 | 1.91 | 4.1 | 3.55 | 0.61 | 2.18 | 8.97 | 5 | 4.06 | 5.08 | 15.3 | 3.29 | 10.9 | 1.87 | 2.85 | 4.9 | 9.96 | 1.34
